Experimental data reported in PubChem BioAssay (Tox21).
The source made the active and inactive calls. Calls follow the shape of the full dose curve.

These compounds were tested against Estrogen receptor (Homo sapiens) (UniProt P03372) (assay: qHTS assay to identify small molecule agonists of the estrogen receptor alpha (ER-alpha) signaling pathway in the presence of an antagonist (AID 1259383; also: top concentration of the series differs between compounds; nearly all actives have a fitted effect of over 15% in size)). Details: VM7Luc4E2 cells, ERE-luciferase, +ICI-182,780, 22 h; series mostly up to 92.4 µM; activation: at the top concentration.
Sequence of Estrogen receptor (Homo sapiens) (P03372 whole entry, looked up): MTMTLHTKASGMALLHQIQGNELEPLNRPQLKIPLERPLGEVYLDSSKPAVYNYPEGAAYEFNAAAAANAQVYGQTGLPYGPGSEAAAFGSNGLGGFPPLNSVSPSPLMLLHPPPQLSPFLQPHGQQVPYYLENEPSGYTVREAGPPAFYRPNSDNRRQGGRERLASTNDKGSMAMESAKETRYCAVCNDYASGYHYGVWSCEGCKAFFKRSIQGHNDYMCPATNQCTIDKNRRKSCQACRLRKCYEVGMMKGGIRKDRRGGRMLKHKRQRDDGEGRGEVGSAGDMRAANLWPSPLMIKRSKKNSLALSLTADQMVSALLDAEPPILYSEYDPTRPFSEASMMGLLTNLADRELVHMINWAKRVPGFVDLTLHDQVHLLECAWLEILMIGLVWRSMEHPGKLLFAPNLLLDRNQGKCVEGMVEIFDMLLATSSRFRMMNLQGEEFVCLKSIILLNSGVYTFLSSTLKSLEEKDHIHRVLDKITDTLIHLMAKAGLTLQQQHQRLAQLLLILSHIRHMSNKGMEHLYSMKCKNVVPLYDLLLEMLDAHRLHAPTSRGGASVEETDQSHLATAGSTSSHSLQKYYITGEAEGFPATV
Procedure, shortened: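 VM7Luc4E2 cells express endogenous full-length ER-alpha with an ERE-luciferase reporter and were hormone-deprived for 5 days. Compounds at 15 concentrations were added with 10.0nM ICI-182,780 for 22hr at 37C. Luminescence was read with ONE-Glo.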
% is scaled to controls: 0 for no effect and ±100 for the full control effect.

Structure (SMILES) | activation
CCCCCC=CCC=CCCCCCCCC(=O)OCC | 0.388% [at 42.5 µM] (inactive)
CN1Cc2cc(C(=O)N3CCC(C4CCNCC4)CC3)ccc2N[C@@H](CC(=O)O)C1=O | -0.568% [at 42.5 µM] (inactive)
CCCCC(CC)C(=O)OCCOCCOCCOCCOC(=O)C(CC)CCCC (stereo not drawn) | 0.117% (inactive)
CC[C@H](NC(=O)c1cc(F)ccc1NS(=O)(=O)c1cccc2cccnc12)c1ccccc1 | 0.0145% (inactive)
CC(C)(C)CC(C)(C)c1ccc(OCCO)cc1 | -8.04% (inactive)
CN1CCN(c2c(F)cc3c(=O)c(C(=O)O)cn4c3c2OCN4C)CC1 | -0.999% [at 19 µM] (inactive)
C1COCO1 | 0.364% (inactive)
CCCCCCCCCOC(C)=O | -0.125% (inactive)
O=C(O)c1cccc(O)c1 | -0.0645% (inactive)
CC(CCO)CCc1ccccc1 (stereo not drawn) | 0.251% (inactive)
Oc1cc(O)c(Cl)cc1Cl | 0.234% (inactive)
CCCCC(CC)COC(=O)COc1ccc(Cl)cc1C (stereo not drawn) | 0.0737% (inactive)
CC(=O)N(c1onc(C)c1C)S(=O)(=O)c1ccc(N)cc1 | 0.0759% [at 42.5 µM] (inactive)
O=C(/C=C/c1ccccc1)OCCCc1ccccc1 | 12.2% (inactive)
CCCOC(=O)c1ccc(C(=O)OCCC)nc1 | 3.35% (inactive)
CC1(C)O[C@@H]2C[C@H]3[C@@H]4CCC5=CC(=O)C=C[C@]5(C)[C@H]4[C@@H](O)C[C@]3(C)[C@]2(C(=O)CO)O1 | 0.977% [at 42.5 µM] (inactive)
O=C(Nc1ccccc1)Nc1ccccc1 | 13.2% (inactive)
O=C1NCCN1 | -0.126% (inactive)
CCCC(=O)O[C@]1(C(=O)COC(=O)CC)CC[C@H]2[C@@H]3CCC4=CC(=O)CC[C@]4(C)[C@H]3[C@@H](O)C[C@@]21C | 0.91% [at 19 µM] (inactive)
CCOC(=O)c1ccccc1C | -1.13% (inactive)
CC1=C(C=O)C(C)(C)CCC1 | -0.0782% (inactive)
CC(=O)OCC(=O)[C@@]12OC(C)(C)O[C@@H]1C[C@H]1[C@@H]3C[C@H](F)C4=CC(=O)C=C[C@]4(C)[C@@]3(F)[C@@H](O)C[C@@]12C | 0.227% [at 42.5 µM] (inactive)
CN1CCCN=C1/C=C/c1cccs1 | -0.833% [at 42.5 µM] (inactive)
